From PubChem BioAssay
The source made the active and inactive calls.

Tests used:
[1] = system: Human papillomavirus type 1a protein E7 (residues 44-93); assay: small molecules binding HPV E7 44-93 – biochemical, small-molecule microarray, residues 44-93, 635 nm fluorescence, primary screen (AID 1108); settings: fluorescence 635 nm, higher = more signal;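 note: E7 fragment applied at 1 µg/mL in TBST for 1 h at 4 C; score combines spot fluorescence with its signal to noise ratio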
[2] = hepatitis C replication reporter changes, two-sided – Huh7 cells, luciferase reporter, HCV replication inhibitor project, primary screen (AID 1109); settings: Huh7 HCV replicon luciferase reporter, 48 h; higher = more signal;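 note: huh7 hepatoma cells harbouring a luciferase neomycin HCV replicon reporter; luciferase luminescence as measure of HCV replicon replication; test concentration not given here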
[3] = molecular target: Left-right determination factor 2 (Homo sapiens) (UniProt O00292); assay: small molecules binding LEFTY2 protein – biochemical, small-molecule microarray, 635 nm fluorescence scan, primary screen (AID 1110); settings: higher = more signal
Left-right determination factor 2 (Homo sapiens), sequence (O00292 whole entry, looked up): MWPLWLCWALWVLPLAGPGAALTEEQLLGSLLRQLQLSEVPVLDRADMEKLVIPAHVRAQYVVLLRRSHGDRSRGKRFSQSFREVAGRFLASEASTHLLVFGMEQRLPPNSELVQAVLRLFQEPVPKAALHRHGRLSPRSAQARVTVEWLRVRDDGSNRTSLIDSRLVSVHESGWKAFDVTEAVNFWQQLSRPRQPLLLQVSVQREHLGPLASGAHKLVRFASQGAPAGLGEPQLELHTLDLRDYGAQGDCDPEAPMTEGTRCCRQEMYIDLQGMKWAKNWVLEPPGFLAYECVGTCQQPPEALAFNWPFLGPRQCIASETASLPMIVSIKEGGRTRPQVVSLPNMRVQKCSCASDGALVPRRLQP

[4] = molecular target: Calmodulin-1 (Homo sapiens) (UniProt P0DP23); assay: small molecules binding calmodulin-1 with EGTA – biochemical, small-molecule microarray, Cy5-labelled CALM1, profiling panel (AID 1111); settings: Cy5-CALM1 binding fluorescence, higher = more signal;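 note: labelled calmodulin applied in Tris saline Tween buffer holding calcium plus EGTA and DTT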
[5] = molecular target: Calmodulin-1 (Homo sapiens) (UniProt P0DP23); assay: small molecules binding Ca-loaded calmodulin-1 – biochemical, small-molecule microarray, Cy5-labelled CALM1, plus calcium, artefact control for SMM control-protein annotation, profiling panel (AID 1112); settings: Cy5-CALM1 binding fluorescence, higher = more signal;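 note: score merges spot fluorescence with signal to noise from triplicate slides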
[6] = probe aWnt5a binding to arrayed compounds – biochemical, biotinylated probe, 635/667 nm fluorescence, primary screen (AID 1113); settings: small-molecule microarray, higher = more signal;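 note: score merges 667 nm fluorescence intensity with signal-to-noise per printed feature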
[7] = probe aShh binding to arrayed compounds – biochemical, biotinylated probe, 635/667 nm fluorescence, primary screen (AID 1114); settings: small-molecule microarray, higher = more signal;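 note: probe is biotin-labelled aShh protein from a stem cell growth factor screen; measures binding of labelled protein to compounds printed on the slide; score merges feature fluorescence at 667 nm with signal-to-noise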
[8] = probe aNog binding to arrayed compounds – biochemical, biotinylated probe, 635/667 nm fluorescence, primary screen (AID 1115); settings: small-molecule microarray, higher = more signal;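 note: probe is biotinylated aNog protein used at 0.15 µg/mL for 1 h at 4 C; z-score combines 667 nm fluorescence of each spot with its signal to noise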
[9] = molecular target: Torsin-1A-interacting protein 1 (Homo sapiens) (UniProt Q5JTV8); assay: compound microarray binding of lysate hLAP1 – cell lysate, small-molecule microarray, COS7 lysate, 635/667 nm fluorescence, primary screen (AID 1116); settings: 635 nm fluorescence, higher = more signal
Torsin-1A-interacting protein 1 (Homo sapiens), sequence (Q5JTV8 whole entry, looked up): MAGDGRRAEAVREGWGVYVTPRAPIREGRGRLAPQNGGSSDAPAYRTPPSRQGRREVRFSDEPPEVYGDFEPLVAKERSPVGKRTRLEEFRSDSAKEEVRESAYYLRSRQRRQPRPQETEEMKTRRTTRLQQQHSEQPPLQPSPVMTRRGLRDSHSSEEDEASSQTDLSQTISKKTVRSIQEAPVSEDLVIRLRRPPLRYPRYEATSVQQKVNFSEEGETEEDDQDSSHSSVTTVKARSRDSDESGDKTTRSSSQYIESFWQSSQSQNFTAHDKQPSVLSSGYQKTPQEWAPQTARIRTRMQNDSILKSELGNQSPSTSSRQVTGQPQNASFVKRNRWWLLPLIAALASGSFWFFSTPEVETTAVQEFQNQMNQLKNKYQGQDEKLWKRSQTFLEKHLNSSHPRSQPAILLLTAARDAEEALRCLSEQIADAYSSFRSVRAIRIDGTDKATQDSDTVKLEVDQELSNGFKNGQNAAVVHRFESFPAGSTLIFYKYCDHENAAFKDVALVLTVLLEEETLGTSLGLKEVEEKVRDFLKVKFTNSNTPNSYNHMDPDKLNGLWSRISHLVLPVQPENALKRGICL

[10] = molecular target: Alpha-bungarotoxin (Bungarus multicinctus) (UniProt P60615); assay: compounds binding labelled alpha-BTX control protein – biochemical, small-molecule microarray, Alexa647 label, 635/667 nm fluorescence, artefact control for SMM control protein annotation, profiling panel (AID 1117); settings: alpha-BTX-A647 binding fluorescence, higher = more signal
Alpha-bungarotoxin (Bungarus multicinctus), sequence (P60615 whole entry, looked up): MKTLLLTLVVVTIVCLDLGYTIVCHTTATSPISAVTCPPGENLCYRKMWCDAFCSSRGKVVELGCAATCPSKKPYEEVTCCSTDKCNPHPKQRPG

Albumin (Bos taurus) = Albumin (Bos taurus) (UniProt P02769); assay: compounds binding labelled BSA control protein – biochemical, small-molecule microarray, Alexa647 label, 635/667 nm fluorescence, artefact control for SMM control protein annotation, profiling panel (AID 1118); settings: BSA-A647 binding, fluorescence 635 nm, higher = more signal;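 note: score merges 667 nm emission intensity and signal-to-noise per printed compound spot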
Albumin (Bos taurus), sequence (P02769 whole entry, looked up): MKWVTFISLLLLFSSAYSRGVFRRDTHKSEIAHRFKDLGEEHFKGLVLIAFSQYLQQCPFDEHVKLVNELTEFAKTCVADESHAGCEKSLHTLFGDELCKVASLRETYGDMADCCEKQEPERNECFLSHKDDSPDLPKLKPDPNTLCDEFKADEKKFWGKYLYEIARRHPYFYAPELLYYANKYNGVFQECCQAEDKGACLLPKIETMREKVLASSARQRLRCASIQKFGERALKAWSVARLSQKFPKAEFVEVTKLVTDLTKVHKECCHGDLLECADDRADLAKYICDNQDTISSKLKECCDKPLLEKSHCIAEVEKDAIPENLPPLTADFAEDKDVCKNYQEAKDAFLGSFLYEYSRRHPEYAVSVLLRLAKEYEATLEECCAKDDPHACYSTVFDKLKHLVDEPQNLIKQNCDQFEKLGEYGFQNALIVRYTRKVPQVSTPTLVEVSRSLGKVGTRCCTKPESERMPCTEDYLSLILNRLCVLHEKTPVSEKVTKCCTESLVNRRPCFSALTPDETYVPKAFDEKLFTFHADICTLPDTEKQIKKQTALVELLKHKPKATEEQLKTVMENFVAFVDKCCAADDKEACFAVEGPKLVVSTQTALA

[11] = probe aXIP binding to arrayed compounds – biochemical, NeuroSMM set, 635/667 nm fluorescence, primary screen (AID 1119); settings: small-molecule microarray, higher = more signal, called active from +8 up or from −8 down;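 note: probe is the protein aXip251-270 applied at 1 µg/mL to compound-printed slides; binding of probe to printed compounds measured as 667 nm fluorescence plus signal to noise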
[12] = probe aNOTCH3 binding on compound microarray – biochemical, small-molecule microarray, 635/667 nm fluorescence, primary screen (AID 1120); settings: higher = more signal;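 note: probe is a biotin-tagged antibody raised against NOTCH3 rather than NOTCH3 protein; score merges spot fluorescence near 667 nm with spot signal to noise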
[13] = probe aNOTCH2 binding on compound microarray – biochemical, small-molecule microarray, 635/667 nm fluorescence, primary screen (AID 1121); settings: higher = more signal;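 note: score merges feature fluorescence read at 667 nm with its signal to noise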
[14] = molecular target: Carbonic anhydrase 2 (Homo sapiens) (UniProt P00918); assay: compounds binding carbonic anhydrase 2 – biochemical, small-molecule microarray, Alexa647-labelled CAII, profiling panel (AID 1122); settings: CAII-A647 binding fluorescence, higher = more signal
[15] = COS7 lysate on small-molecule microarray, probe aHis, 635 nm (AID 1123); settings: COS7 cell lysate, fluorescence, higher = more signal;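 note: z-score combines 667nm fluorescence intensity with signal-to-noise per printed compound spot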
[16] = probe aLAP1 signal on lysate-treated microarray – cell lysate, small-molecule microarray, COS7 lysate, primary screen (AID 1124); settings: probe aLAP1, fluorescence, higher = more signal;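 note: lysate comes from COS7 cells expressing LAP1 and is applied at 0.3 µg/mL; score merges spot fluorescence near 667 nm with signal-to-noise over triplicate slides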
Sam68 (KHDRBS1) = assay: compounds binding KHDRBS1 protein – biochemical, small-molecule microarray, 635 nm fluorescence, primary screen (AID 1125); settings: higher = more signal;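 note: score merges 667 nm channel intensity with signal to noise over triplicate slides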
[17] = system: Chordin-like protein 2 (CHRDL2); assay: compounds binding chordin-like 2 – biochemical, small-molecule microarray, 635 nm fluorescence, primary screen (AID 1126); settings: fluorescence 635 nm, higher = more signal;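 note: printed compound slides probed with Chrdl2 protein at 4 µg/mL for 1 h at 4 C; score merges 667 nm emission intensity with signal to noise over three replicate slides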
[18] = molecular target: Concanavalin-A (Canavalia ensiformis) (UniProt P02866); assay: compounds binding concanavalin A lectin – biochemical, small-molecule microarray, Alexa647 label, 635 nm, artefact control for SMM control protein annotation, primary screen (AID 1127); settings: ConA-A647 binding fluorescence, higher = more signal;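 note: z combines 667 nm emission intensity with signal-to-noise across three replicate slides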
Concanavalin-A (Canavalia ensiformis), sequence (P02866 whole entry, looked up): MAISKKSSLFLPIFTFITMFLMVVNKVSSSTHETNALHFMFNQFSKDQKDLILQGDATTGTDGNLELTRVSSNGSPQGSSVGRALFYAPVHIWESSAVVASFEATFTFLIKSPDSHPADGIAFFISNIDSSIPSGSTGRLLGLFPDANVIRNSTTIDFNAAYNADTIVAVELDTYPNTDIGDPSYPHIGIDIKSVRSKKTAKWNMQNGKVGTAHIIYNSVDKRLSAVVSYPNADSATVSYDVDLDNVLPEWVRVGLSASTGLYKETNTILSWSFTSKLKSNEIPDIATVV

| SMILES | composite z-score [1] | z-score [2] | composite z-score [3] | composite z-score [4] | composite z-score [5] | composite z-score [6] | composite z-score [7] | composite z-score [8] | composite z-score [9] | composite z-score [10] | composite z-score (Albumin (Bos taurus)) | composite Z-score [11] | composite z-score [12] | composite z-score [13] | composite z-score [14] | composite z-score [15] | composite z-score [16] | composite z-score (Sam68 (KHDRBS1)) | composite z-score [17] | composite z-score [18] |
| --- | --- | --- | --- | --- | --- | --- | --- | --- | --- | --- | --- | --- | --- | --- | --- | --- | --- | --- | --- | --- |
| O=C(NN=C1C[C@@H](O)[C@@H](O)[C@@H]2[C@@H]3C(=O)N(C4CCCCC4)C(=O)[C@@H]3CC[C@@H]12)OCc1ccccc1 | -0.671 | -0.771 | 0.482 | -0.367 | -0.606 | -0.115 | 0.0156 | -0.0522 | -0.534 | -0.0382 | 0.566 | -0.243 (inactive) | -0.0873 | -0.258 | -0.129 | -0.107 | 1.74 | -0.881 | 0.425 | 0.457 |
| COc1ccc(COC(=O)NN=C2C[C@@H](O)[C@@H](O)[C@@H]3[C@@H]4C(=O)N(c5cccc(Oc6ccccc6)c5)C(=O)[C@@H]4CC[C@@H]23)cc1 | -0.203 | -1.98 | -0.0421 | -0.338 | 0.0996 | -0.0165 | -0.117 | -0.0641 | 0.326 | 0.487 | 0.267 | 0.807 (inactive) | 0.123 | -0.149 | 0.0806 | 0.303 | -0.116 | -0.456 | -0.424 | -0.337 |
| CON=Cc1ccc(C(=O)N2[C@H](c3ccc(C)cc3)[C@@H](C)CC[C@H]2C(=O)OC)cc1 | 1.25 | -1.33 | -0.203 | -0.129 | -0.121 | -0.0044 | 0.0684 | -0.0503 | -0.0018 | 0.449 | 0.54 | 0.059 (inactive) | 0.0257 | -0.202 | 0.0882 | 0.715 | 0.251 | 1.11 | 0.262 | 0.669 |
| C=Cc1ccc([C@H]2N[C@H](C(=O)O)CC[C@@H]2C)cc1 | -1.08 | -1.09 | 0.712 | -0.478 | 0.222 | -0.105 | -0.0553 | -0.147 | -0.0037 | -0.112 | 0.108 | -0.602 (inactive) | -0.178 | -0.155 | 0.275 | -0.344 | 0.723 | -1.6 | 0.65 | -0.437 |
| CC(=O)OC[C@H]1O[C@@H](ON=C(C)CCN2CCCc3nc(C)c(C)cc32)[C@H](OC(C)=O)[C@@H](OC(C)=O)[C@@H]1OC(C)=O | 1.38 | -1.14 | 0.737 | 0.113 | -0.743 | -0.117 | -0.167 | 0.0401 | 0.466 | 0.0927 | 0.449 | 0.403 (inactive) | -0.0587 | -0.0695 | 0.155 | 0.678 | 0.16 | 1.13 | -0.144 | 1.03 |
| Cc1ccc(S(=O)(=O)NC(CCc2ccccc2)CC(=O)C(C)(C)C)cc1 (stereo not given) | 0.52 | -2.04 | 0.445 | -0.0921 | -0.418 | -0.125 | 0.304 | -0.0626 | -0.0055 | 0.369 | -0.122 | 0.6 (inactive) | 0.0591 | -0.0984 | 0.0117 | 0.0881 | -0.113 | 0.93 | 0.686 | 0.87 |
| C[n+]1ccc(-c2ccc(CO)cc2)cc1 | -1.04 | -0.0613 | 0.616 | 0.468 | 0.607 | -0.117 | -0.0709 | -0.329 | 0.724 | 3.86 | -0.619 | 2.7 (inactive) | -0.0377 | -0.157 | 0.68 | -0.702 | 0.372 | 0.364 | 1.54 | 1.11 |
| O=C1C=C[C@@H](O)[C@@H]2[C@@H]3C(=O)N(c4ccc(F)cc4F)C(=O)[C@@H]3CC[C@@H]12 | 0.229 | -0.578 | 0.237 | 0.269 | -0.282 | -0.0405 | -0.153 | -0.252 | 0.804 | 0.0764 | 0.351 | 0.331 (inactive) | 0.0409 | -0.0772 | -0.0233 | -0.303 | -0.113 | 0.157 | 0.717 | 0.753 |
| CCOC(=O)CCN1C(=O)[C@H]2[C@H]3[C@H](O)[C@H](O)CC(=NOCC(C)C)[C@H]3CC[C@H]2C1=O | -0.245 | 0.453 | 0.0607 | -0.271 | -0.26 | -0.0346 | -0.209 | 0.0669 | 0.326 | 0.797 | 0.345 | 0.636 (inactive) | -0.0377 | -0.14 | -0.278 | 0.163 | 0.528 | -0.353 | 0.433 | 0.0589 |
| COc1ccc(O[C@H]2C=C[C@@H](c3ccccc3)O[C@@H]2CON=C2[C@H]3CCn4c(=O)n(-c5ccccc5)c(=O)n4[C@H]3[C@H](O)[C@@H]3O[C@H]23)cc1 | 0.807 | -4.67 | 0.505 | 0.719 | -0.21 | -0.0192 | -0.0769 | -0.0855 | 0.24 | 0.974 | 0.67 | 0.125 (inactive) | -0.0282 | -0.132 | 0.405 | 0.455 | 0.244 | 1.18 | 0.276 | 0.817 |
| CC(CCN1CCCCc2nc(C)c(C)cc21)=NO[C@@H](C)c1cn([C@H](CO)Cc2ccccc2)nn1 | 0.271 | -0.507 | 0.813 | 0.404 | -0.0345 | -0.152 | -0.117 | -0.397 | 0.691 | 0.414 | 0.779 | 0.364 (inactive) | 0.0833 | -0.14 | 0.464 | -0.01 | -0.248 | 0.719 | 0.953 | 0.249 |
